# SW480 rereplic: A quantitative high throughput screen for small molecules that induce DNA re-replication in SW480 colon adenocarcinoma cells. SW480 DNA re-replication, Hoechst DNA content imaging, 48 h. Potency, µM (series often up to 46.1 µM), without a hit: top-dose re-replication activation, actives largely listed as activators. 340,000 compounds, 1.8% hits. AID 624297, 2012; note: % of control where 0% means no effect; nearly all actives have a fitted effect of over 55% in size
#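 Treated cells incubate 48 hr (37 C, 5% CO2), are stained 40 min with Hoechst, and nuclear fluorescence is enumerated; a rise in nuclei with high DNA signal marks re-replication.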
# MCF10A rereplic: A quantitative high throughput screen for small molecules that induce DNA re-replication in MCF 10a normal breast cells | MCF 10A DNA re-replication, Hoechst nuclear intensity, 48 h | Potency, µM (series often up to 46.1 µM), without a hit: top-dose activity, positive = re-replication, actives largely listed as activators | 350,000 compounds, 2.9% hits; note: % of control where 0% means no effect; nearly all actives have a fitted effect of over 50% in size
# KB-3-1 cytotox: qHTS assay for MDR1-selective chemotherapeutics: Primary screen using the parental adenocarcinoma cell KB-3-1 | 400,000 compounds, 1.4% hits | KB-3-1 viability, CellTiter-Glo ATP luminescence, 72 h | Potency, µM (top dose mostly 46.1 µM), actives largely listed as cytotoxic; note: % is set by controls: 0 for no effect and ±100 for the full control effect; nearly all actives have a fitted effect of over 60% in size
#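 Parental KB-3-1 adenocarcinoma cells in phenol-red-free DMEM with 10% FBS were pin-treated with compounds at several concentrations, incubated 72 h at 37 °C, and viability read by CellTiter-Glo luminescence; concentration-effect curves were fitted after normalization.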
# KB-V1 cytotox: qHTS assay for MDR1-selective chemotherapeutics: Primary screen using the drug-selected MDR subline cells KB-V1; KB-V1 MDR cells viability, CellTiter-Glo, 72 h; Potency, µM (titrated, usually from 46.1 µM), hits mostly cytotoxic; 400,000 compounds, 3.4% hits; AID 1347076, 2019; note: % is set by controls: 0 for no effect and ±100 for the full control effect; nearly all actives have a fitted effect of over 60% in size
#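 KB-V1 MDR subline cells in DMEM (phenol-red free, 10% FBS) exposed to compounds in qHTS concentration series for 72 h at 37 degrees C. Viability read by CellTiter-Glo luminescence; concentration-effect curves fitted after normalization and correction.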
# ELG1 repair inh: qHTS screen for small molecules that inhibit ELG1-dependent DNA repair in human embryonic kidney (HEK293T) cells expressing luciferase-tagged ELG1; HEK293T ELG1-luciferase reporter, luminescence, 16 h; DNA damage induced by 5-fluorouridine; Potency, µM (series often up to 46.1 µM), for the others: at the top dose activity change, negative = inhibition, actives largely listed as inhibitors; 330,000 compounds, 2.3% hits; AID 504467, 2011; note: % is set by controls: 0 for no effect and ±100 for the full control effect; nearly all actives have a fitted effect of over 55% in size
#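 Cells (2,000 per well) received 5-fluorouridine plus test compound or DMSO and were incubated 16 hr at 37 °C, 5% CO2. Luciferase activity was read by luminescence 30 min after ONE-Glo addition; signal suppression marked inhibition of damage-induced ELG1 function.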
# * hit, by the source's call; i = inactive; ? = inconclusive; / = no result shown; ! = not active in a repeat; [ ] = dose if it differs, or a comment. Most compounds without a hit are left out; they make up all but 8.2% or so of the library. Calls come from the whole dose curve; as a rule, active = well fitted curve in the direction sought with a large enough effect; inconclusive = small, poorly fitted or top-dose-only effect, or another doubt; inactive = no such curve, though single readings can be large; an effect the other way counts as inactive or inconclusive. Potency is the fitted concentration of half-maximal effect.
SMILES,SW480 rereplic,MCF10A rereplic,KB-3-1 cytotox,KB-V1 cytotox,ELG1 repair inh
CCCOc1cccc(C2c3c(oc4ccc(F)cc4c3=O)C(=O)N2CCCN2CCOCC2)c1 (stereo unspecified),/,/,i,i,/
Cc1ccc(CNC(=O)C2CCC(=O)N(CCCN3CCOCC3)C2)cc1 (stereo unspecified),-8%,4%,i,i,3%
CC(NC(=S)Nc1ccc(OC(F)F)c(Cl)c1)C(C)(C)C (stereo unspecified),19%,24%,?,?,?
Cc1cc(NCc2ccccc2)nc(-c2ccccc2O)n1,-4%,?,?,16µM*,-4%
COc1ccc2nc(/N=C\N(C)C)sc2c1,6%,2%,i,i,?
CSCCC(NC(=O)c1ccco1)C(=O)N1CC(C)OC(C)C1 (stereo unspecified),-6%,-3%,i,i,8%
COc1cc(NCCC(=O)c2cccs2)c(OC)cc1Cl,?,21µM*,i,i,-24%
CCOc1cc(CNC(C)(C)CO)cc(Br)c1OCc1ccc(Cl)cc1Cl,28%,6.5µM*,i,?,-14%
Cc1c2cnn(CC(=O)N3CCN(c4ccccc4)CC3)c(=O)c2c(C)n1Cc1ccccc1Cl,/,/,i,i,/
CCc1ccc(NC(=O)CSc2nccn(-c3ccc4c(c3)OCCO4)c2=O)cc1,16%,?,?,?,-14%
Cc1ccsc1C1NC(=O)c2c(sc3c2CCCC3)N1 (stereo unspecified),-3%,?,i,15µM*,?
Cc1ccc(CSc2nnc(-c3ccc(NC(=O)CCc4ccccc4)cc3)n2C)cc1,/,/,i,i,/
O=C(Nc1ccc2c(c1)OCCO2)Nc1nnc(-c2ccncc2)s1,/,/,i,i,/
Cc1ccc(-c2cn(S(=O)(=O)c3ccc(C)cc3)nc2N)cc1,-3%,?,i,13µM*,-12%
O=C(c1ccc(COc2ccc(Cl)cc2Cl)o1)N1CCCC1,-3%,9%,/,/,?
Cc1cc(C)c(C#N)c(SCc2cn3c(C)cccc3n2)n1,/,-5%,i,18µM*,?
Cc1ccc(-n2ncc(C#N)c2/N=C/N2CCN(C)CC2)cc1,-5%[9.22 µM],-3%,i,i,2%
C[C@H](NC(=O)c1[nH]cnc1C(=O)Nc1ccc(CNC(=O)OC(C)(C)C)cc1)C(=O)OC(C)(C)C,?,?,?,i,16µM*
Cc1ccccc1C(=O)N1CCN(c2ccc(NC(=O)c3ccc4c(c3)OCCO4)cc2)CC1,-8%,16µM*,?,8.2µM*,?
COc1cc(CCC(=O)Nc2nnc(C)s2)cc(OC)c1OC,6.5µM*,10µM*,?,?,3%
CCN(C[C@H]1N[C@@](CC)(C(=O)OC)[C@H]2C(=O)N(C)C(=O)[C@@H]12)C(=O)c1ccccc1,-7%,-23%,i,i,0%
CC(=O)Nc1ccc(Nc2ncnc3c2cnn3-c2cccc(C)c2)cc1,-9%,8%,i,16µM*,?
O=C(COC(=O)COc1cccc(Br)c1)Nc1ccc(F)cc1F,-10%,-3%,i,i,8%
Cc1nc2ccccc2c2oc(C(=O)NCc3ccccn3)cc12,-4%,14%,i,2.6µM*,18µM*
O=C(O)c1cccc(NC(=O)c2ccc(COc3ccc(Cl)cc3)cc2)c1,-2%,1%,i,?,?
SMILES,SW480 rereplic,MCF10A rereplic,KB-3-1 cytotox,KB-V1 cytotox,ELG1 repair inh
O=C(Nc1cccc(Cl)c1)Nc1cccc(Cl)c1,2%,?,i,?,-28%
COc1ccc(OC)c(/C=C/C(=O)OCC(=O)NCc2cccs2)c1,-7%,-9%,i,i,-10%
Cc1cc(C)c(C#N)c(SCc2nc3ccccc3[nH]2)n1,18µM*,13µM*,i,i,?
CNc1snc(C)c1C(=O)OC(C)C(=O)Nc1ccccc1 (stereo unspecified),2%,1%,i,i,?
O=C(/C=C/c1ccccc1)Nc1cccc(S(=O)(=O)Nc2ccccc2F)c1,11%,?,i,9.2µM*!,-5%
COc1cccc(Cn2cnc(-c3ccccc3OC)c2-c2cccnc2)c1,/,/,i,i,/
Cc1ccc(OCC(=O)N(Cc2ccco2)c2c(N)n(Cc3ccccc3)c(=O)[nH]c2=O)cc1C,-34%,1%,i,i,-3%
Cc1cc(C)nc(SCC(=O)Nc2ncc(Cc3cccc(Cl)c3)s2)n1,1%,?,i,4.6µM*,-8%
CCCSc1ccc2nc(-c3ccccc3)cn2c1,/,?,18µM*,21µM*,?
COc1ccc(C(=O)NC(C(=O)N2CCc3ccccc32)C(C)C)cc1 (stereo unspecified),23%,3%,i,8.2µM*,?
CC(=O)C1=C(O)C(=O)N(CCc2ccccc2)C1c1ccccc1[N+](=O)[O-] (stereo unspecified),1%,11%,i,i,-4%
Cc1cc(-c2ccc(C(C)C)c(S(=O)(=O)N3CCN(c4ccccc4)CC3)c2)on1,6.5µM*,?,5.8µM*,12µM*,?
CCN(C(=O)CCc1nc(-c2ccc(C)cc2)no1)c1cc(C)ccc1C,/,/,i,i,/
Cc1cc2c([nH]c3ccccc32)c(C)n1,6%,?,i,i,4%
COc1ccc(C2C(C(C)=O)=C(O)C(=O)N2c2nccs2)cc1OC (stereo unspecified),0%,6%,i,i,4%
COc1ccc(NC(=O)C2(C)CCN2Cc2ccc(OC(F)(F)F)cc2)cc1OC (stereo unspecified),/,/,i,i,/
Cc1ccc(NC(=S)Nc2ccc(Cl)c(Cl)c2)c(OC(F)F)c1,-2%,?,?,18µM*,?
COc1ccc(S(=O)(=O)NCC2CCCN(Cc3cccc(C(C)=O)c3)C2)cc1 (stereo unspecified),-1%,?,i,i,0%
CC1=C(C(=O)N2CCCCCC2)CC(CC(=O)NC(c2ccccc2)c2ccccc2)C(=O)N1CCC1=CCCCC1 (stereo unspecified),/,/,?,16µM*,/
Cc1onc(-c2c(F)cccc2Cl)c1C(=O)Nc1cccc(S(=O)(=O)N2CCOCC2)c1,1%,4%,i,?,?
CCOc1ccc(CNS(=O)(=O)c2cc(-c3cc(C)no3)ccc2C)cc1OC,/,/,i,i,/
